Data on 48 molecules can be found in PubChem BioAssay.

Test [1] is described as follows: RMG-1 ovarian cancer cell viability loss – cherry-pick, dose response (AID 687029).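 Further: cells exposed to compound for 96 hours.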
Test [2] in a line: general cell-killing toxicity readout – plate reader, dry powder samples, cytotoxicity control for PAX8 inhibitor project, dose response (AID 743021; call rule not given here).

SMILES strings stand for the structures. Results with a measured potency or affinity are listed apart. Inconclusive results are not listed. Unmarked numbers belong to inactive results. Activity calls are given as the source filed them.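 How the source made its calls, unless noted: active means signal drop whose fitted half-maximal concentration is at most twice the top valid dose, in every test run; inconclusive means mixed calls across runs, poor fit, or flat 30 to 70% inhibition; inactive means wrong direction, flat within 30%, or potency beyond limit.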

Take `COc1ccc(C[C@H](N)C(=O)N[C@H]2[C@@H](O)[C@H](n3cnc4c(N(C)C)ncnc43)O[C@@H]2CO)cc1`: the molecule was classed as inactive in test [1] and in test [2].
For `CC(C)(C)N(Cc1ccc2c(c1)OCO2)C(=O)/C=C\S(=O)c1ccccc1` (stereo unspecified), the molecule was classed as inactive in test [1] and in test [2].
Consider `CCCCC(=O)NC(c1ccccc1)c1ccc2cccnc2c1O` (stereo unspecified), for which the call in test [1] and in test [2] was inactive.
For the molecule `Cn1c(=O)[nH]c(=O)c2c1nc([N+](=O)[O-])n2Cc1ccccc1`, the molecule was classed as inactive in test [1] and in test [2].
Regarding `CC(=O)c1cc(NC(=O)c2cccc(C(F)(F)F)c2)c(=O)oc1C`, the outcome in test [1] and in test [2] was inactive.
As to `CC(=O)Nc1ccc(Sc2ccc([N+](=O)[O-])o2)cc1`, the outcome in test [1] and in test [2] was inactive.
In the case of `CCOc1ccc(C(=O)c2cc([N+](=O)[O-])ccc2N2CCOCC2)cc1`, the molecule was classed as inactive in test [1] and in test [2].
In the case of `Oc1ccc(C[C@H]2CNC(=S)N2CC2CCCN2C[C@H](Cc2ccc(O)cc2)N2C[C@H](Cc3ccc(O)cc3)N(CC3CCCCCC3)C2=S)cc1` (stereo partly specified), the molecule was classed as inactive in test [1] and in test [2].
For `CC(=NNc1cc(C)c2ccccc2n1)c1ccccn1`, the outcome in test [1] and in test [2] was inactive.
`Cc1cc(O)c(C(C)C)cc1C1(c2cc(C(C)C)c(O)cc2C)OC(=O)c2ccccc21`: the result in test [1] and in test [2] was inactive.
Consider `O=C(C[C@@H]1C[C@H]2c3cc(NS(=O)(=O)c4ccc(F)cc4)ccc3O[C@H]2[C@H](CO)O1)NCc1ccc(-c2ccccc2)cc1`, for which the outcome in test [1] and in test [2] was inactive.
With `CCC(=O)N1CCN(c2ccc(NC(=O)c3ccc([N+](=O)[O-])o3)cc2Cl)CC1`, the outcome in test [1] and in test [2] was inactive.
Turning to `O=c1ccc2ccccc2c2ccccc12`, the outcome in test [1] and in test [2] was inactive.
With `CC(=O)NC(c1ccc(C(C)C)cc1)c1ccc2cccnc2c1O` (stereo unspecified), the molecule was called inactive in test [1] and in test [2].
Turning to `Cc1cccc(N(C)S(=O)(=O)c2ccc(-c3cnc(C4CC4)o3)cc2)c1`, the call in test [1] and in test [2] was inactive.
In the case of `CN1CCc2c(sc(NC(=O)c3ccc([N+](=O)[O-])o3)c2C(N)=O)C1`, the outcome in test [1] and in test [2] was inactive.
With `O=C(CCS(=O)(=O)c1ccc(Cl)cc1)Nc1nc(-c2ccncc2)cs1`, the call in test [1] and in test [2] was inactive.
With `COc1cccc(/C=N/Nc2ccc([N+](=O)[O-])cn2)c1O`, the molecule was classed as inactive in test [1] and in test [2].
As for `O=C(NC(Nc1nc2ccc([N+](=O)[O-])cc2s1)(C(F)(F)F)C(F)(F)F)c1ccccc1Cl`, the molecule was called inactive in test [1] and in test [2].
Regarding `C#CCN(C[C@@H]1[C@@H](OC(=O)NC2CCCC2)[C@@H](OC(=O)NC2CCCC2)Cn2c(=O)ccc(=O)n21)S(=O)(=O)c1ccc(C)cc1`, the molecule was classed as inactive in test [1] and in test [2].
For `O=S(=O)(NC1CCCCC1N1CCN(c2ccccc2F)CC1)c1ccccc1` (stereo unspecified), the call in test [1] and in test [2] was inactive.
With `COc1ccc(-n2ncc(Cl)c(Cl)c2=O)cc1`, the call in test [1] and in test [2] was inactive.
As for `COc1cc(-c2c(-c3cc(OC)c(OC)c(OC)c3)noc2C)ccc1F`, the call in test [1] and in test [2] was inactive.
With `Cc1cccc2sc(N(CCCN(C)C)C(=O)CCS(=O)(=O)c3ccccc3)nc12`, the molecule was called inactive in test [1] and in test [2].
For the molecule `O=[N+]([O-])c1ccc(N/N=C/c2sc(N3CCOCC3)nc2-c2ccccc2)c(S(=O)(=O)Nc2ccc(Cl)cc2)c1`, the outcome in test [1] and in test [2] was inactive.
With `Cn1nnnc1Sc1ncnc2scc(-c3cc4ccccc4o3)c12`, the molecule was classed as inactive in test [1] and in test [2].
As for `C=CC(=O)N1C/C(=C/c2ccc(F)cc2)C(=O)/C(=C\c2ccc(F)cc2)C1`, the molecule was classed as inactive in test [1] and in test [2].
Take `Cc1cccc(/C=C(\c2nc3ccccc3[nH]2)S(=O)(=O)c2ccccc2)c1`: the outcome in test [1] and in test [2] was inactive.
Turning to `COc1cc(CNc2ncnc3c2ncn3[C@H]2CN(Cc3ccc(-c4ccccc4)cc3)C[C@@H](CO)O2)cc(OC)c1OC`, the molecule was called inactive in test [1] and in test [2].
For the molecule `O=C(Cn1ncc(Cl)c(Cl)c1=O)N1CCN(S(=O)(=O)c2ccc3ccccc3c2)CC1`, the molecule was classed as inactive in test [1] and in test [2].
In the case of `O=c1[nH]nnc2c1ncn2C1OC(CO)C(O)C1O` (stereo unspecified), the molecule was classed as inactive in test [1] and in test [2].
Regarding `COc1ccc(-c2csc(NC(=O)c3ccccc3NS(=O)(=O)c3ccc(F)c(F)c3)n2)cc1`, the molecule was called inactive in test [1] and in test [2].
For the molecule `COc1ccc2c(C)nc(Nc3nc(-c4ccccc4)cc(=O)[nH]3)nc2c1`, the result in test [1] and in test [2] was inactive.
Consider `O=C(CCCN1C(=O)/C(=C/c2cccc(Br)c2)SC1=S)Nc1ccccn1`, for which the molecule was called inactive in test [1] and in test [2].
Regarding `O=C(Nc1ccc(N2CCN(C(=O)c3cccs3)CC2)cc1)c1ccc([N+](=O)[O-])o1`, the outcome in test [1] and in test [2] was inactive.
Take `CCOC(=O)c1ccc(NC(=O)Cn2ncc(Cl)c(Cl)c2=O)cc1`: the molecule was called inactive in test [1] and in test [2].
For the molecule `Cc1cc(C)c2nc(SCC(=O)N3CC(=O)Nc4ccccc43)c(C#N)cc2c1`, the molecule was classed as inactive in test [1] and in test [2].
As to `CCCc1ccc(C(=O)O/N=C(\N)c2ccccn2)cc1`, the molecule was classed as inactive in test [1] and in test [2].
Consider `O=C(CCl)Nc1cc2[nH]c(=O)[nH]c2cc1Br`, for which the molecule was classed as inactive in test [1] and in test [2].
Consider `CC(=O)Nc1ccc(-c2ccnc3c2CC(C(=O)NCc2ccccc2)O3)cc1` (stereo unspecified), for which the call in test [1] and in test [2] was inactive.
Turning to `O=C(C1CC1)N1C[C@@H]2N[C@H](C1)C2c1ccc(-c2ccccc2F)cc1` (stereo partly specified), the result in test [1] and in test [2] was inactive.
`COc1ccc(NC(=O)C(=O)NCC2CCCN2S(=O)(=O)c2ccc(C)cc2)cc1` (stereo unspecified): the outcome in test [1] and in test [2] was inactive.
With `COC(=O)[C@H]1[C@@H](O)[C@@]2(O)c3c(OC)cc(OC)cc3O[C@@]2(c2ccc(OC)cc2)[C@@H]1c1ccc(F)cc1`, the molecule was classed as inactive in test [1] and in test [2].
For the molecule `COc1ccc(-c2cnc3c(NC=O)cc(-c4cccc(NS(C)(=O)=O)c4)cn23)cc1OC`, the result in test [1] and in test [2] was inactive.
Consider `O=C(COc1ccccc1-c1ccccc1)N/N=C/c1ccc2ccccc2c1`, for which the outcome in test [1] and in test [2] was inactive.
In the case of `COc1ccc(-c2cnc3c(NC=O)cc(-c4ccccc4OC)cn23)cc1OC`, the molecule was called inactive in test [1] and in test [2].
For `Cc1ccc(/C=N/NC(=O)COc2ccccc2-c2ccccc2)cc1`, the call in test [1] and in test [2] was inactive.
On to `C[C@H]1O[C@@H](O[C@H]2[C@@H](O)C[C@H](O[C@H]3[C@@H](O)C[C@H](O[C@H]4CC[C@@]5(C)[C@H](CC[C@@H]6[C@@H]5C[C@@H](O)[C@]5(C)[C@@H](C7=CC(=O)OC7)CC[C@]65O)C4)O[C@@H]3C)O[C@@H]2C)C[C@H](O)[C@@H]1O`, for which the call in test [1] and in test [2] was inactive.
